Experimental data published in PubChem BioAssay AID504914 (The Scripps Research Institute Molecular Screening Center, 2011).
Some of the results follow. Values without a mark were called inactive. How the calls were made is not given here.

What follows are compounds tested against 5-hydroxytryptamine receptor 5A (Homo sapiens) (UniProt P47898) (assay: HTR5A inverse agonists, counter-screen for OPRM1-OPRD1 inverse agonist project, cell-based, luminescence (AID 504914;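 further: 0% = cells with DMSO and 100% = no-cell wells with DMSO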)). Conditions: HTR5A-expressing cells, inverse agonism, at 9.3 µM, hits give high values.
5-hydroxytryptamine receptor 5A (Homo sapiens), sequence (P47898 whole entry, looked up): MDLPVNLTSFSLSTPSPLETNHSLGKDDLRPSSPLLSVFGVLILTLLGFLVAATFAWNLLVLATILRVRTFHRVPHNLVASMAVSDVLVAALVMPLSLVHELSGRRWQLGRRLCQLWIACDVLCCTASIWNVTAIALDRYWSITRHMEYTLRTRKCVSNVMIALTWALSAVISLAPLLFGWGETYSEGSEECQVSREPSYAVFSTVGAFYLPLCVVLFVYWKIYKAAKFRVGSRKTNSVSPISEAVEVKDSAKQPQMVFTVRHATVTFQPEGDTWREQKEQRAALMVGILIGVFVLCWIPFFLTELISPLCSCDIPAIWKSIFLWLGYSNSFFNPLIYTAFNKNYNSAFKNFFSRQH

Question: For CCOc1ccc(NC(=O)c2cccc3c2C(=O)N(CC2CCCO2)C3)cc1 (stereo not drawn), which inhibition is on record?
Answer: The inhibition was -4.42%.

Question: CCCCC(=O)NNC(=S)NC(=O)C(c1ccccc1)c1ccccc1 was tested. Which inhibition did it give?
Answer: The inhibition was -76%.

Question: For CC(C)OC(=O)CN1C(=O)C(=O)c2ccccc21, which inhibition is on record?
Answer: The inhibition was 4.72%.

Question: Which inhibition does the source give for Cc1cccc(C)c1NC(=O)C(Cl)C(=O)c1ccccc1 (stereo not drawn) here?
Answer: The inhibition was -75.6%.

Question: For COc1cc(NS(=O)(=O)c2ccc3ccccc3c2)c2ncccc2c1, which inhibition is on record?
Answer: Its inhibition is -111%.

Question: Which inhibition does the source give for CCOC(=O)CN1C(=O)C(O)(CC(=O)c2ccccn2)c2ccccc21 (stereo not drawn) here?
Answer: The inhibition was 10.2%.

Question: Which inhibition does the source give for Cc1cccc2c1N(CCOc1ccccc1)C(=O)C2=O here?
Answer: The inhibition was 10.3%.

Question: Which inhibition does the source give for Cc1ccc(NC2(C#N)C(=O)Nc3ccccc32)cc1 (stereo not drawn) here?
Answer: Its inhibition is -97.2%.
